Assay results: the supplement of paper PMC12282887
± gives the standard deviation of the averaged measurements.

Columns and labels:
Assay in all cases: promoter activity interaction Z-score (Lux/OD deviation from empty-vector control); higher = stronger promoter induction by the compound
[1] = system: E. coli BW25113 acrABp lux reporter
How it was run: (§1)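 OD600 and luminescence of E. coli BW25113 reporter cultures (40 µl LB Lennox, 384-well plates, 37°C) were measured every 30 min for 12 h. Integration ran over 0–8 h for wild type or 1–9 h for deletion strains, and wells with growth below 10% of the median were dropped. The score is the Z-transformed residual of growth-normalised luminescence fitted against a control.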

[2] = system: E. coli BW25113 micFp lux reporter
How it was run: as §1

[3] = system: E. coli BW25113 ompFp lux reporter
How it was run: as §1

[4] = system: E. coli BW25113 robp lux reporter
How it was run: as §1

[5] = system: E. coli BW25113 soxSp lux reporter
How it was run: as §1

[6] = system: E. coli BW25113 tolCp lux reporter
How it was run: as §1

[7] = 0.26 µg/ml, genetic background: wild type
[8] = 0.26 µg/ml, genetic background: ΔmarA
[9] = 0.26 µg/ml, genetic background: Δrob
[10] = 0.26 µg/ml, genetic background: ΔsoxS
[11] = 0.52 µg/ml, genetic background: wild type
[12] = 0.52 µg/ml, genetic background: ΔmarA
[13] = 0.52 µg/ml, genetic background: Δrob
[14] = 0.52 µg/ml, genetic background: ΔsoxS
[15] = 1 µg/ml, genetic background: wild type
[16] = 1 µg/ml, genetic background: ΔmarA
[17] = 1 µg/ml, genetic background: Δrob
[18] = 1 µg/ml, genetic background: ΔsoxS
[19] = 2.1 µg/ml, genetic background: wild type
[20] = 2.1 µg/ml, genetic background: ΔmarA
[21] = 2.1 µg/ml, genetic background: Δrob
[22] = 2.1 µg/ml, genetic background: ΔsoxS

CCC[C@@H]1C[C@@H](C(=O)N[C@@H]([C@H]2O[C@H](SC)[C@H](O)[C@@H](O)[C@H]2O)[C@H](C)Cl)N(C)C1 [Clindamycin]
promoter activity interaction Z-score [1, 7]: 0.462 ± 0.13
promoter activity interaction Z-score [1, 8]: 0.688 ± 0.64
promoter activity interaction Z-score [1, 9]: 0.443 ± 0.12
promoter activity interaction Z-score [1, 10]: 0.20427 ± 5.4e-05
promoter activity interaction Z-score [1, 11]: 0.0439 ± 0.28
promoter activity interaction Z-score [1, 12]: 0.0236 ± 0.74
promoter activity interaction Z-score [1, 13]: 0.389 ± 0.16
promoter activity interaction Z-score [1, 14]: 0.296 ± 0.26
promoter activity interaction Z-score [1, 15]: 0.0522 ± 0.49
promoter activity interaction Z-score [1, 16]: -0.845 ± 0.54
promoter activity interaction Z-score [1, 17]: 0.554 ± 0.027
promoter activity interaction Z-score [1, 18]: 0.424 ± 0.19
promoter activity interaction Z-score [1, 19]: 0.541 ± 0.29
promoter activity interaction Z-score [1, 20]: -1.07 ± 0.54
promoter activity interaction Z-score [1, 21]: 0.386 ± 0.14
promoter activity interaction Z-score [1, 22]: 0.958 ± 1.2
promoter activity interaction Z-score [2, 7]: 0.509 ± 0.54
promoter activity interaction Z-score [2, 8]: 0.0727 ± 0.038
promoter activity interaction Z-score [2, 9]: -0.112 ± 0.21
promoter activity interaction Z-score [2, 10]: -0.295 ± 0.22
promoter activity interaction Z-score [2, 11]: -0.308 ± 0.46
promoter activity interaction Z-score [2, 12]: -0.109 ± 0.1
promoter activity interaction Z-score [2, 13]: 0.00775 ± 0.06
promoter activity interaction Z-score [2, 14]: -0.12048 ± 8.2e-05
promoter activity interaction Z-score [2, 15]: -0.107 ± 0.47
promoter activity interaction Z-score [2, 16]: -0.106 ± 0.01
promoter activity interaction Z-score [2, 17]: -0.0738 ± 0.2
promoter activity interaction Z-score [2, 18]: 0.189 ± 0.27
promoter activity interaction Z-score [2, 19]: 0.291 ± 0.71
promoter activity interaction Z-score [2, 20]: -0.2694 ± 0.0025
promoter activity interaction Z-score [2, 21]: 0.0565 ± 0.17
promoter activity interaction Z-score [2, 22]: 0.457 ± 0.16
promoter activity interaction Z-score [3, 7]: 0.86 ± 0.48
promoter activity interaction Z-score [3, 8]: 0.602 ± 0.034
promoter activity interaction Z-score [3, 9]: 0.184 ± 0.088
promoter activity interaction Z-score [3, 10]: -0.129 ± 0.28
promoter activity interaction Z-score [3, 11]: 0.0844 ± 0.74
promoter activity interaction Z-score [3, 12]: 0.364 ± 0.24
promoter activity interaction Z-score [3, 13]: 0.973 ± 0.091
promoter activity interaction Z-score [3, 14]: 0.0417 ± 0.17
promoter activity interaction Z-score [3, 15]: 0.629 ± 1
promoter activity interaction Z-score [3, 16]: 0.255 ± 0.36
promoter activity interaction Z-score [3, 17]: 0.164 ± 0.52
promoter activity interaction Z-score [3, 18]: 0.389 ± 0.074
promoter activity interaction Z-score [3, 19]: 1.41 ± 0.49
promoter activity interaction Z-score [3, 20]: 0.484 ± 0.28
promoter activity interaction Z-score [3, 21]: 0.877 ± 0.67
promoter activity interaction Z-score [3, 22]: 1.71 ± 1.1
promoter activity interaction Z-score [4, 7]: 0.81 ± 0.04
promoter activity interaction Z-score [4, 8]: 0.716 ± 0.3
promoter activity interaction Z-score [4, 9]: 0.204 ± 0.64
promoter activity interaction Z-score [4, 10]: 0.581 ± 0.019
promoter activity interaction Z-score [4, 11]: 0.0509 ± 0.11
promoter activity interaction Z-score [4, 12]: 0.27 ± 0.26
promoter activity interaction Z-score [4, 13]: -0.0366 ± 0.51
promoter activity interaction Z-score [4, 14]: 0.513 ± 0.74
promoter activity interaction Z-score [4, 15]: 0.553 ± 1.1
promoter activity interaction Z-score [4, 16]: 0.0526 ± 0.64
promoter activity interaction Z-score [4, 17]: 0.0577 ± 0.99
promoter activity interaction Z-score [4, 18]: 0.531 ± 0.43
promoter activity interaction Z-score [4, 19]: -0.23 ± 0.084
promoter activity interaction Z-score [4, 20]: -0.785 ± 0.17
promoter activity interaction Z-score [4, 21]: -0.582 ± 0.73
promoter activity interaction Z-score [4, 22]: -0.589 ± 0.59
promoter activity interaction Z-score [5, 7]: 0.148 ± 0.1
promoter activity interaction Z-score [5, 8]: 0.331 ± 0.014
promoter activity interaction Z-score [5, 9]: 0.202 ± 0.053
promoter activity interaction Z-score [5, 10]: 0.316 ± 0.0083
promoter activity interaction Z-score [5, 11]: -0.237 ± 0.079
promoter activity interaction Z-score [5, 12]: 0.237 ± 0.021
promoter activity interaction Z-score [5, 13]: 0.217 ± 0.043
promoter activity interaction Z-score [5, 14]: 0.23 ± 0.076
promoter activity interaction Z-score [5, 15]: 0.0391 ± 0.054
promoter activity interaction Z-score [5, 16]: 0.244 ± 0.1
promoter activity interaction Z-score [5, 17]: 0.0504 ± 0.034
promoter activity interaction Z-score [5, 18]: 0.138 ± 0.2
promoter activity interaction Z-score [5, 19]: -0.0707 ± 0.029
promoter activity interaction Z-score [5, 20]: 0.0916 ± 0.17
promoter activity interaction Z-score [5, 21]: 0.0849 ± 0.32
promoter activity interaction Z-score [5, 22]: 0.0804 ± 0.017
promoter activity interaction Z-score [6, 7]: -0.169 ± 0.35
promoter activity interaction Z-score [6, 8]: 0.807 ± 0.31
promoter activity interaction Z-score [6, 9]: 0.395 ± 0.66
promoter activity interaction Z-score [6, 10]: -0.505 ± 0.044
promoter activity interaction Z-score [6, 11]: 0.223 ± 1
promoter activity interaction Z-score [6, 12]: 0.212 ± 1.3
promoter activity interaction Z-score [6, 13]: 0.229 ± 0.18
promoter activity interaction Z-score [6, 14]: 0.282 ± 0.71
promoter activity interaction Z-score [6, 15]: -0.594 ± 0.74
promoter activity interaction Z-score [6, 16]: 0.0618 ± 0.085
promoter activity interaction Z-score [6, 17]: -0.255 ± 0.54
promoter activity interaction Z-score [6, 18]: 0.674 ± 0.27
promoter activity interaction Z-score [6, 19]: -0.385 ± 0.39
promoter activity interaction Z-score [6, 20]: -0.307 ± 0.67
promoter activity interaction Z-score [6, 21]: 0.0932 ± 0.95
promoter activity interaction Z-score [6, 22]: 0.0435 ± 0.33
